Legend:
[1] = biological target: Death-associated protein kinase 1 (Homo sapiens) (UniProt P53355); details: at 10 µM
[2] = biological target: Death-associated protein kinase 2 (Homo sapiens) (UniProt Q9UIK4); details: at 1 µM
[3] = biological target: T1, Serine/threonine-protein kinase DCLK2 (Homo sapiens) (UniProt Q8N568); details: at 1 µM
T1 sequence (whole entry): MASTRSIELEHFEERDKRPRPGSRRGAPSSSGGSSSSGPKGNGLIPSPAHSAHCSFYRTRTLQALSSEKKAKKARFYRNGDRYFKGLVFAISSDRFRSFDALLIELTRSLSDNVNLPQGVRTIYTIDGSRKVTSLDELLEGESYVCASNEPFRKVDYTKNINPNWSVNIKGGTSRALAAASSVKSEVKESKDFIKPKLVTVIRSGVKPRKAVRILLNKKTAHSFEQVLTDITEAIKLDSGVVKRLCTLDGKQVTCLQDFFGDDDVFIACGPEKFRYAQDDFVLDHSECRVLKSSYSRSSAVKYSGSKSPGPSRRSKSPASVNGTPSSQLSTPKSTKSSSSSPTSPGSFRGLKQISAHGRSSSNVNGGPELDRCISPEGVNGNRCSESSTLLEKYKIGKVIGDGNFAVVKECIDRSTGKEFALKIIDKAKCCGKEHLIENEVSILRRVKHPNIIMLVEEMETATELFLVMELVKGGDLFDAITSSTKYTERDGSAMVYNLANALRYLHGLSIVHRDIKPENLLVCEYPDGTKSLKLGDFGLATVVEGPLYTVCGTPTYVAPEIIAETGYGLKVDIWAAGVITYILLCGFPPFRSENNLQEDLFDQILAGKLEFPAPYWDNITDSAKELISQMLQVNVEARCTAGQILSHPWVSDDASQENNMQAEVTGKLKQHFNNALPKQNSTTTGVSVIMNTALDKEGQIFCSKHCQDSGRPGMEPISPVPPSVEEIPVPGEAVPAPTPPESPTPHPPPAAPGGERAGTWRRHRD

[4] = biological target: T1, Serine/threonine-protein kinase DCLK2 (Homo sapiens); details: at 10 µM
[5] = biological target: T2, Discoidin domain-containing receptor 2 (Homo sapiens) (UniProt Q16832); details: at 1 µM
T2 sequence (whole entry): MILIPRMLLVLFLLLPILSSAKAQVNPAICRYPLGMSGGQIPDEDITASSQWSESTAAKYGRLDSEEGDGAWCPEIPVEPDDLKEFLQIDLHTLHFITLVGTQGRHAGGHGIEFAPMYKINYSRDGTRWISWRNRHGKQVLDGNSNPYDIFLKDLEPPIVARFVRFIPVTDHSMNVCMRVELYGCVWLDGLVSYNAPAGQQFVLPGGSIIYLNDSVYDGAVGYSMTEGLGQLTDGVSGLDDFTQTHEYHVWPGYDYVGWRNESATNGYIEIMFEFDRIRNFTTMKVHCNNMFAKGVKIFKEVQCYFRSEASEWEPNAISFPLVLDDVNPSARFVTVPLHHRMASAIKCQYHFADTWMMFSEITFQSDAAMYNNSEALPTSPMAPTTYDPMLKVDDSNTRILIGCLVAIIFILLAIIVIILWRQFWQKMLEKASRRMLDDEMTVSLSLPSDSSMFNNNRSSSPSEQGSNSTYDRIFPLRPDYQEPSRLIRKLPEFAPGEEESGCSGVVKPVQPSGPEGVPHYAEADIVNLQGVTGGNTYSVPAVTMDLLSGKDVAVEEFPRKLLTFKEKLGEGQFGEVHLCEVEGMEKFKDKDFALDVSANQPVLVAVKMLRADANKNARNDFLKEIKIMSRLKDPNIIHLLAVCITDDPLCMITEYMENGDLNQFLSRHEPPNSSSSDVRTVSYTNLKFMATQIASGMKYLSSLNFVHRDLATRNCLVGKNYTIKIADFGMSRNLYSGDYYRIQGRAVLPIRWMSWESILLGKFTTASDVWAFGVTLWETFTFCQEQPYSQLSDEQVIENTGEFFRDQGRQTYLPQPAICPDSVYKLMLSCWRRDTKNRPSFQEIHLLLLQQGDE

[6] = biological target: T2, Discoidin domain-containing receptor 2 (Homo sapiens); details: at 10 µM
[7] = biological target: T3, Dual specificity tyrosine-phosphorylation-regulated kinase 2 (Homo sapiens) (UniProt Q92630); details: at 1 µM
T3 sequence (whole entry): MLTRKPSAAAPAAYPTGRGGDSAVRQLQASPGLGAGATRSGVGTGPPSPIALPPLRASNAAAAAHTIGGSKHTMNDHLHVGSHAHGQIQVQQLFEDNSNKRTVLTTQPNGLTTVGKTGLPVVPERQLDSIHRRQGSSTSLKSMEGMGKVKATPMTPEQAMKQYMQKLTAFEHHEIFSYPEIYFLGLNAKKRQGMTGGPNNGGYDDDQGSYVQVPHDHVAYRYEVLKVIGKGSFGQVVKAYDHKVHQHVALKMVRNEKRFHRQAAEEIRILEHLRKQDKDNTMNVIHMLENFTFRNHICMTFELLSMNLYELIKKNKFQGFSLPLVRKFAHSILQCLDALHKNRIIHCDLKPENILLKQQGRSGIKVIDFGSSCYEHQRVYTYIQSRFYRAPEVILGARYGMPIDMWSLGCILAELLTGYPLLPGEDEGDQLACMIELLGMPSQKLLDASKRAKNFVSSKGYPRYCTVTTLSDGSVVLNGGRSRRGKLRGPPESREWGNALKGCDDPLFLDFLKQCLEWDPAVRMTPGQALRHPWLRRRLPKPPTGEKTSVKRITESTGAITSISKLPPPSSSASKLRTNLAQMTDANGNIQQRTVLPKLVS

[8] = biological target: T3, Dual specificity tyrosine-phosphorylation-regulated kinase 2 (Homo sapiens); details: at 10 µM
[9] = biological target: T4, Ephrin type-A receptor 1 (Homo sapiens) (UniProt P21709); details: at 1 µM
T4 sequence (whole entry): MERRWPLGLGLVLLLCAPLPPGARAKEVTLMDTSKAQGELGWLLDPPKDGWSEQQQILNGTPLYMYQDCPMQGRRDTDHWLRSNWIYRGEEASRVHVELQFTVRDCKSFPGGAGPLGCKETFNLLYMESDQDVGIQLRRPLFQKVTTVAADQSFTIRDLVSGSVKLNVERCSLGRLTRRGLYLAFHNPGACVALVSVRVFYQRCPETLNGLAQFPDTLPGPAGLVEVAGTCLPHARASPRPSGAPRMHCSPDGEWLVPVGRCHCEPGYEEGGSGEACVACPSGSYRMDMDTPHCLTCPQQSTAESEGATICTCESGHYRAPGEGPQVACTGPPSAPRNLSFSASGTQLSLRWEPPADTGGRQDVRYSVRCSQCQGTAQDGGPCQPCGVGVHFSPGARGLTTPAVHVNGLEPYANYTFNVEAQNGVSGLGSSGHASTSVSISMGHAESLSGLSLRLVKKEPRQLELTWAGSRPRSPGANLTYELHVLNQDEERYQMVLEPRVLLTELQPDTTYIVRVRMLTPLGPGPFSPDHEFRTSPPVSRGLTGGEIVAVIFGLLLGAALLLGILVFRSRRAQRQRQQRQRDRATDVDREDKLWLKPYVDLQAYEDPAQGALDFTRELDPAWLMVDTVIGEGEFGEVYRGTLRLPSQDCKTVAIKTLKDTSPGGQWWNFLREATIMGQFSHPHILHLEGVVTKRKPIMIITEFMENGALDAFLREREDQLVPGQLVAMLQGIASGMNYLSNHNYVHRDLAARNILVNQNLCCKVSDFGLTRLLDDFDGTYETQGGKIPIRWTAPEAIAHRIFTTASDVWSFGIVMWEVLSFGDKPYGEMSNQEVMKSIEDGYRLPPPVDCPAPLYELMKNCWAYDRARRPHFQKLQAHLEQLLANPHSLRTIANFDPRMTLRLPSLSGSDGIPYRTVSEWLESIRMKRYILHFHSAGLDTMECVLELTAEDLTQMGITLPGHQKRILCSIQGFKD

[10] = biological target: T4, Ephrin type-A receptor 1 (Homo sapiens); details: at 10 µM
[11] = biological target: Ephrin type-A receptor 2 (Homo sapiens) (UniProt P29317); details: at 1 µM
[12] = biological target: Ephrin type-A receptor 2 (Homo sapiens) (UniProt P29317); details: at 10 µM
[13] = biological target: T5, Ephrin type-A receptor 3 (Homo sapiens) (UniProt P29320); details: at 1 µM
T5 sequence (whole entry): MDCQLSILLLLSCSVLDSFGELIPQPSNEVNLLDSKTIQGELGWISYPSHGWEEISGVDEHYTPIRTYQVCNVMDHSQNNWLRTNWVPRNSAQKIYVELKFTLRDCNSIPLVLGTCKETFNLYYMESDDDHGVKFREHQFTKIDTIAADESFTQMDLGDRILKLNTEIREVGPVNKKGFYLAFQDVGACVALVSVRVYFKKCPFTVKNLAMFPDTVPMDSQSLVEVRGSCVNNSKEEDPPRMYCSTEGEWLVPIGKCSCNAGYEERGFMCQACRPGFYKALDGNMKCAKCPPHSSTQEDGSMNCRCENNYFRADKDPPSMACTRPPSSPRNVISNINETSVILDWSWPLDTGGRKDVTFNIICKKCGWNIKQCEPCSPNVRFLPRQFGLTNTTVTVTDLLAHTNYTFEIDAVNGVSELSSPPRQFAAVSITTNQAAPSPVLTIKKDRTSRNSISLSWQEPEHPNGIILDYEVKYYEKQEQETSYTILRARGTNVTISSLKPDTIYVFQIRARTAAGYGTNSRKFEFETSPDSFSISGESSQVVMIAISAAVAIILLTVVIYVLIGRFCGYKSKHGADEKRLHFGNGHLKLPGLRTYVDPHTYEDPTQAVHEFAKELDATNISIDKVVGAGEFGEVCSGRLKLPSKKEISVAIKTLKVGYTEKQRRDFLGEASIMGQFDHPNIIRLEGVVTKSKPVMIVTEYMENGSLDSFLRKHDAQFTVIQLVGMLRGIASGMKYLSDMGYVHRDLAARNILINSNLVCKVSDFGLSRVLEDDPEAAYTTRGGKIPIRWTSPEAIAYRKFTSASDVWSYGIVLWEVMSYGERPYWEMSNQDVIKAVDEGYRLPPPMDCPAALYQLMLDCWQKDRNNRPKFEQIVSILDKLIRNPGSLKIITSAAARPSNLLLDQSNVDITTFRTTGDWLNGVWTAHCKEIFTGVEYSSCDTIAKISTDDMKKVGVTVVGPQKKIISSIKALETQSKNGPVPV

[14] = biological target: Death-associated protein kinase 2 (Homo sapiens) (UniProt Q9UIK4); details: at 10 µM
[15] = biological target: T6, Myotonin-protein kinase (Homo sapiens) (UniProt Q09013); details: at 1 µM
T6 sequence (whole entry): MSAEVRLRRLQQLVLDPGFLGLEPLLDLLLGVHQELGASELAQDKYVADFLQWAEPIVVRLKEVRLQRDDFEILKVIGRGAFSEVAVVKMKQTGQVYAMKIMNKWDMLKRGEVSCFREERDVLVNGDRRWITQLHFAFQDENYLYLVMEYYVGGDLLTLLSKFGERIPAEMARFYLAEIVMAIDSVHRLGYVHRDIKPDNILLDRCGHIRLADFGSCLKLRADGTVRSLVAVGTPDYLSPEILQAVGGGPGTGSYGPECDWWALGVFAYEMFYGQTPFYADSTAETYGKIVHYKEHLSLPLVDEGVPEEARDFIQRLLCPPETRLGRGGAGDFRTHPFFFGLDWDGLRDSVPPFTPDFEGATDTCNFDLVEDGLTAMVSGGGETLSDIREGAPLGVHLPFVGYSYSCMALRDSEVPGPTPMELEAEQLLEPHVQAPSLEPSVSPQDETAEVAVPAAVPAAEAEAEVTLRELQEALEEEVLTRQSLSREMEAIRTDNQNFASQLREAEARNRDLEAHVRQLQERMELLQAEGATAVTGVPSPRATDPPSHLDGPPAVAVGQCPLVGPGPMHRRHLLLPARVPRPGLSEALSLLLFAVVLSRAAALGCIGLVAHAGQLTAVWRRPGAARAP

[16] = biological target: T6, Myotonin-protein kinase (Homo sapiens); details: at 10 µM
[17] = biological target: T7, Serine/threonine-protein kinase 17A (Homo sapiens) (UniProt Q9UEE5); details: at 1 µM
T7 sequence (whole entry): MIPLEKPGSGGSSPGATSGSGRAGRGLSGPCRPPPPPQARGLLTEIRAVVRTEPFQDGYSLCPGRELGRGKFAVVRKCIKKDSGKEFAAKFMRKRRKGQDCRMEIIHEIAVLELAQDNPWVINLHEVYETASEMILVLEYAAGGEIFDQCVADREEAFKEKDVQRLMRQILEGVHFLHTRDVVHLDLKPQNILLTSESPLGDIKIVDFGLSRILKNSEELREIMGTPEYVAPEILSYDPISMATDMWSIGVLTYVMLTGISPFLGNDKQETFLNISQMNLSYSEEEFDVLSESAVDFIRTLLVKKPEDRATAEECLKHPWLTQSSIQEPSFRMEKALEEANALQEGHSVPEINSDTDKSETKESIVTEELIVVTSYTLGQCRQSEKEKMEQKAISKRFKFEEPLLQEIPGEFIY

[18] = biological target: T7, Serine/threonine-protein kinase 17A (Homo sapiens); details: at 10 µM

Sequence of Ephrin type-A receptor 2 (Homo sapiens) (P29317 whole entry): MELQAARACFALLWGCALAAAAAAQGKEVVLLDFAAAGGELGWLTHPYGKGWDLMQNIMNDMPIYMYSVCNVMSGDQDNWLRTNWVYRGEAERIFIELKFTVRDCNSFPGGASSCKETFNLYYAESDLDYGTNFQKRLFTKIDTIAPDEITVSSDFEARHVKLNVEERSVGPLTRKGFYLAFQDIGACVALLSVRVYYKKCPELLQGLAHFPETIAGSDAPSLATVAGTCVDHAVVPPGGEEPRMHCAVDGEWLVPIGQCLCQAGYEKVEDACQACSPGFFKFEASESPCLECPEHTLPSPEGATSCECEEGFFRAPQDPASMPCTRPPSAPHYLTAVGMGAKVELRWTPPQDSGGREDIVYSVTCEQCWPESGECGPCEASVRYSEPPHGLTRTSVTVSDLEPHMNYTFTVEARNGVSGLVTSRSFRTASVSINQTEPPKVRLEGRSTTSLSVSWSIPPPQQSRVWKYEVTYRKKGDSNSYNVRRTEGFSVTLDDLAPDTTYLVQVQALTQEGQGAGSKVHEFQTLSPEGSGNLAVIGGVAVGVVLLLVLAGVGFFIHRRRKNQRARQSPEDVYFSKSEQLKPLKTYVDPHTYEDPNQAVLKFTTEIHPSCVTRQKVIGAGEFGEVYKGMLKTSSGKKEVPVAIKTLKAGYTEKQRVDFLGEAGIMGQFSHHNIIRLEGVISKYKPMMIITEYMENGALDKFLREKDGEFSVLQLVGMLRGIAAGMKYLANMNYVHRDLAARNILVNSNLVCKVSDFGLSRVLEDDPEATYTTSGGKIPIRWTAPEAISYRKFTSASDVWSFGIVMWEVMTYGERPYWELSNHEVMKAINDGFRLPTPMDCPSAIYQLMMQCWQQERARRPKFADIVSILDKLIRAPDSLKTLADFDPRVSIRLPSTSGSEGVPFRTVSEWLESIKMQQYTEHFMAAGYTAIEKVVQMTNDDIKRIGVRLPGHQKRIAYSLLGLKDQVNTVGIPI
Sequence of Death-associated protein kinase 2 (Homo sapiens) (Q9UIK4 whole entry, looked up): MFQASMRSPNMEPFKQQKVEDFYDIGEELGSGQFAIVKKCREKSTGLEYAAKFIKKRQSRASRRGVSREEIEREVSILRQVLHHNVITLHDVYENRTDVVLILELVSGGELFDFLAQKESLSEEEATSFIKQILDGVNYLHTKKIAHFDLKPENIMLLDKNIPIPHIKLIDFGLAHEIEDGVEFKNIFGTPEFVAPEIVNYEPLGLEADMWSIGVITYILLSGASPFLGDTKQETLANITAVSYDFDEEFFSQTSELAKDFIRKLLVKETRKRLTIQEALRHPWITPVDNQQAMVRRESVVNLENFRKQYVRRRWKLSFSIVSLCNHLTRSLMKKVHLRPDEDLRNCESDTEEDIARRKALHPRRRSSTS
Sequence of Death-associated protein kinase 1 (Homo sapiens) (P53355 whole entry, looked up): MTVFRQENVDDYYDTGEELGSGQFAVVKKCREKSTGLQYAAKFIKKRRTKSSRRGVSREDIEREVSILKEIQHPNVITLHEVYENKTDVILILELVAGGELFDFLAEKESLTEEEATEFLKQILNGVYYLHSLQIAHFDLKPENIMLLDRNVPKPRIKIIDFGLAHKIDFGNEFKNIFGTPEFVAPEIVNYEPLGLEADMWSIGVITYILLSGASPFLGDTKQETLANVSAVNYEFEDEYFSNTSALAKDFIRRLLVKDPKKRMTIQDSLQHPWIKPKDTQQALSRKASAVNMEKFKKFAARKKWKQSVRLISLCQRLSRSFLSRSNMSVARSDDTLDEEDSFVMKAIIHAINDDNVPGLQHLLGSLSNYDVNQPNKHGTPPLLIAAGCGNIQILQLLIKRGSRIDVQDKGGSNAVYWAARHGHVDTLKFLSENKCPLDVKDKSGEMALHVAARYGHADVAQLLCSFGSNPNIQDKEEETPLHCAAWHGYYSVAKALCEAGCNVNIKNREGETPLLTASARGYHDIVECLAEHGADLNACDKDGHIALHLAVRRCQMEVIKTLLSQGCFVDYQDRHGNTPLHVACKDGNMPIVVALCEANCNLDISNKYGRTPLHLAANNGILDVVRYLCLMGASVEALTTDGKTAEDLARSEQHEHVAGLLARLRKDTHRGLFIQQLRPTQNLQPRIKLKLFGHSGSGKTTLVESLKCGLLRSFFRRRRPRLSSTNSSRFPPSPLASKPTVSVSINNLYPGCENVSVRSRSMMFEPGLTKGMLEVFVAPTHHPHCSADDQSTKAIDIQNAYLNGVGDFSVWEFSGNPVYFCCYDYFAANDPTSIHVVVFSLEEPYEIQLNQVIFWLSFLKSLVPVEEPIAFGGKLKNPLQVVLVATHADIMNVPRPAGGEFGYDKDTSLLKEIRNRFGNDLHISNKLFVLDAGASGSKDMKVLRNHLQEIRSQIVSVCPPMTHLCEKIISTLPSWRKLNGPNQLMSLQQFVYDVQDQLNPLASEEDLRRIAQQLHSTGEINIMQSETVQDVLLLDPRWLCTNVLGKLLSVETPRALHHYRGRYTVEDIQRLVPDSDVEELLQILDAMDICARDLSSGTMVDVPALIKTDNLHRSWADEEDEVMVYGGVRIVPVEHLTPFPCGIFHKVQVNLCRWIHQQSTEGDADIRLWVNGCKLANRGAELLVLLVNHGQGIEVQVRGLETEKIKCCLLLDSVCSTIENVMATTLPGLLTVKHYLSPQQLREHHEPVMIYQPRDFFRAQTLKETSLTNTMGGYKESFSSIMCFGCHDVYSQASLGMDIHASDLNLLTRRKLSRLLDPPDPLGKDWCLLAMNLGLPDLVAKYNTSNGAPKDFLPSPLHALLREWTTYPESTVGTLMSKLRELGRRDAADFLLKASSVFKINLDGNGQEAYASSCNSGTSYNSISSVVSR

SMILES	residual activity [1] [%]	residual activity [2] [%]	residual activity [3] [%]	residual activity [4] [%]	residual activity [5] [%]	residual activity [6] [%]	residual activity [7] [%]	residual activity [8] [%]	residual activity [9] [%]	residual activity [10] [%]	residual activity [11] [%]	residual activity [12] [%]	residual activity [13] [%]	residual activity [14] [%]	residual activity [15] [%]	residual activity [16] [%]	residual activity [17] [%]	residual activity [18] [%]
Cc1cncc2cccc(S(=O)(=O)N3CCCN(C(=O)CN)C[C@H]3C)c12	85	90	66	35	126	94	91	94	54	7	92	56	96	–	–	–	–	–
CNc1cc2c(Nc3cccc(Br)c3)ncnc2cn1	60	86	121	97	84	68	90	86	72	59	94	75	93	69	107	113	64	11
Cn1nc2c3c(cccc31)C(=O)c1ccccc1-2	77	93	75	89	100	104	91	75	88	68	92	97	88	76	127	84	50	20
Cc1cccc(-c2[nH]c(C(C)(C)C)nc2-c2ccc3c(c2)OCO3)n1	77	–	86	99	–	98	94	104	90	106	–	–	–	–	145	143	–	–
Nc1nc(Nc2ccc(S(N)(=O)=O)cc2)nn1C(=S)Nc1c(F)cccc1F	–	84	13	2	74	28	49	-1	1	3	13	-2	65	43	122	31	1	4
